A number with no mark means an inactive call. Calls of active or inactive are those of the source. Calls follow the shape of the dose curve; as a rule, active = well fitted curve in the direction sought with a large enough effect in the repeat runs; inconclusive = weak or mixed curves; inactive = flat fitted curve, though single readings scatter.
% is scaled to controls: 0 for no effect and ±100 for the full control effect.

The first assay is described as follows: qHTS assay to test for compound auto fluorescence at 535 nm (green) in HEK293 cells (AID 720680). The settings on record: green autofluorescence 485/535 nm; series mostly up to 91.3 µM. Background: qHTS replaces the single test concentration by a dilution series.
As for `O=c1[nH]c(=O)c2ccccc2o1`, the molecule was called inactive.

Regarding `Cc1cc(O)c2c(c1)C(=O)c1cccc(O)c1C2=O`, the molecule was called inactive.

With `FC(F)(F)/C(=N\OCC1OCCO1)c1ccc(Cl)cc1`, the outcome was inactive.

For the molecule `CC(C)=CC(C)(C)C`, the molecule was classed as inactive.

Consider `C=CCOCC(CO)(COCC=C)COCC=C`, for which the result was inactive.

Take `C[C@H](CCC(=O)NCC(=O)O)[C@H]1CC[C@H]2[C@@H]3[C@H](O)C[C@@H]4C[C@H](O)CC[C@]4(C)[C@H]3C[C@H](O)[C@]12C`: the result was inactive.

Turning to `O=S(=O)(O)CCO`, the result was inactive.

For `C[N+](C)(C)CC(O)CCl` (stereo not given), the molecule was called inactive.

Turning to `CN(C)CCOCCN(C)CCO`, the outcome was inactive.

For the molecule `CN(C)CCCNCCC#N`, the molecule was called inactive.

Take `C=CC(C)(O)CC/C=C(\C)CC` (stereo not given): the outcome was inactive.

Consider `O=C(Nc1cccc(C2=NCCN2)c1)Nc1cccc(C2=NCCN2)c1`, for which the call was inactive.

For `CC(C)(c1ccc(Oc2ccc3c(c2)C(=O)OC3=O)cc1)c1ccc(Oc2ccc3c(c2)C(=O)OC3=O)cc1`, the outcome was inactive.

Turning to `CO/N=C(/C(=O)N[C@@H]1C(=O)N2C(C(=O)O)=C(Cn3nnc(C)n3)CS[C@H]12)c1csc(N)n1`, the call was inactive.

`CC(=O)OCCCc1ccccc1`: the call was inactive.

For `COc1cc2c3cc1Oc1cc(ccc1O)C[C@@H]1c4c(cc(OC)c(O)c4Oc4ccc(cc4)C[C@@H]3N(C)CC2)CC[N+]1(C)C`, the molecule was called inactive.

As to `SCCSCCS`, the molecule was called inactive.

Take `CC1=NN(c2ccc(S(=O)(=O)O)cc2)C(=O)C1N=Nc1ccccc1` (stereo not given): the molecule was classed as inactive.

As for `CCNC(=O)NCCCOc1cccc(CN2CCCCC2)c1`, the call was inactive.

For `C1CCN2C[C@@H]3C[C@@H](CN4CCCC[C@@H]34)[C@H]2C1`, the fluorescence, % of fluorescein is -0.0731% [at 18.6 µM].

Consider `CC(C)CCCCCCOC(=O)C1CCCCC1C(=O)OCCCCCCC(C)C` (stereo not given), for which the result was inactive.

Consider `OCCCCCCCl`, for which the molecule was called inactive.

In the case of `CCCCCCCC/C=C\CCCCCCCC(=O)OC[C@@H](O)[C@H]1OC[C@H](O)[C@H]1O`, the molecule was classed as inactive.

Consider `Cc1cccc(Nc2ccncc2S(=O)(=O)NC(=O)NC(C)C)c1`, for which the fluorescence, % of fluorescein was -0.12% [at 18.6 µM].

For `CNC(=O)NC`, the molecule was called inactive.

On to `O=C(/C=C/c1ccccc1)NCCO`, for which the call was inactive.

With `O=C(O)c1ccccc1C(=O)OCc1ccccc1`, the molecule was classed as inactive.

Turning to `NC(Cc1c[nH]c2ccccc12)C(=O)O` (stereo not given), the outcome was inactive.

With `N#CCCOCCOCCC#N`, the call was inactive.

For the molecule `COC(OC)C(C)c1ccccc1` (stereo not given), the molecule was classed as inactive.

Take `Cc1ccccc1N1CCN(CCc2nnc3n2CCCC3)CC1`: the result was inactive.

For the molecule `CCN1CN(CC)CN(CC)C1`, the molecule was classed as inactive.

On to `O=P(O)(O)OCC(O)CO` (stereo not given), for which the call was inactive.

For the molecule `Cc1cccc(NC(=S)N(C)C)c1`, the result was inactive.

For `CCCCCCCC[Si](OCC)(OCC)OCC`, the molecule was classed as inactive.

The next assay in a line: qHTS assay to test for compound auto fluorescence at 460 nm (blue) in HEK293 cell free culture (AID 720681). To be noted: cell-free medium, autofluorescence 405/460 nm (blue); series mostly up to 91.3 µM. An outline of the steps:
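Test compounds were pinned into cell-free culture medium (DMEM with 10% FBS) and fluorescence was read directly at Ex/Em 405/460 nm. Signals were expressed as fluorescence equivalents of triamterene, with DMSO vehicle as control.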
On to `O=c1[nH]c(=O)c2ccccc2o1`, for which the result was inactive.

Turning to `Cc1cc(O)c2c(c1)C(=O)c1cccc(O)c1C2=O`, the outcome was inactive.

In the case of `FC(F)(F)/C(=N\OCC1OCCO1)c1ccc(Cl)cc1`, the molecule was called inactive.

In the case of `CC(C)=CC(C)(C)C`, the molecule was called inactive.

Take `C=CCOCC(CO)(COCC=C)COCC=C`: the outcome was inactive.

Take `C[C@H](CCC(=O)NCC(=O)O)[C@H]1CC[C@H]2[C@@H]3[C@H](O)C[C@@H]4C[C@H](O)CC[C@]4(C)[C@H]3C[C@H](O)[C@]12C`: the outcome was inactive.

Consider `O=S(=O)(O)CCO`, for which the call was inactive.

For the molecule `C[N+](C)(C)CC(O)CCl` (stereo not given), the result was inactive.

For the molecule `CN(C)CCOCCN(C)CCO`, the call was inactive.

As for `CN(C)CCCNCCC#N`, the molecule was classed as inactive.

In the case of `C=CC(C)(O)CC/C=C(\C)CC` (stereo not given), the outcome was inactive.

With `O=C(Nc1cccc(C2=NCCN2)c1)Nc1cccc(C2=NCCN2)c1`, the result was inactive.

Consider `CC(C)(c1ccc(Oc2ccc3c(c2)C(=O)OC3=O)cc1)c1ccc(Oc2ccc3c(c2)C(=O)OC3=O)cc1`, for which the outcome was inactive.

Consider `CO/N=C(/C(=O)N[C@@H]1C(=O)N2C(C(=O)O)=C(Cn3nnc(C)n3)CS[C@H]12)c1csc(N)n1`, for which the molecule was called inactive.

Regarding `CC(=O)OCCCc1ccccc1`, the molecule was classed as inactive.

Take `COc1cc2c3cc1Oc1cc(ccc1O)C[C@@H]1c4c(cc(OC)c(O)c4Oc4ccc(cc4)C[C@@H]3N(C)CC2)CC[N+]1(C)C`: the outcome was inactive.

Take `SCCSCCS`: the call was inactive.

With `CC1=NN(c2ccc(S(=O)(=O)O)cc2)C(=O)C1N=Nc1ccccc1` (stereo not given), the call was inactive.

With `CCNC(=O)NCCCOc1cccc(CN2CCCCC2)c1`, the result was inactive.

Consider `C1CCN2C[C@@H]3C[C@@H](CN4CCCC[C@@H]34)[C@H]2C1`, for which the fluorescence, % of fluorescent control is 0.0698% [at 18.6 µM].

In the case of `CC(C)CCCCCCOC(=O)C1CCCCC1C(=O)OCCCCCCC(C)C` (stereo not given), the molecule was classed as inactive.

`OCCCCCCCl`: the outcome was inactive.

Regarding `CCCCCCCC/C=C\CCCCCCCC(=O)OC[C@@H](O)[C@H]1OC[C@H](O)[C@H]1O`, the call was inactive.

In the case of `Cc1cccc(Nc2ccncc2S(=O)(=O)NC(=O)NC(C)C)c1`, the fluorescence, % of fluorescent control is -0.219% [at 18.6 µM].

Take `CNC(=O)NC`: the call was inactive.

`O=C(/C=C/c1ccccc1)NCCO`: the molecule was classed as inactive.

On to `O=C(O)c1ccccc1C(=O)OCc1ccccc1`, for which the call was inactive.

In the case of `NC(Cc1c[nH]c2ccccc12)C(=O)O` (stereo not given), the molecule was classed as inactive.

Regarding `N#CCCOCCOCCC#N`, the molecule was called inactive.

For the molecule `COC(OC)C(C)c1ccccc1` (stereo not given), the molecule was called inactive.

As for `Cc1ccccc1N1CCN(CCc2nnc3n2CCCC3)CC1`, the call was inactive.

As for `CCN1CN(CC)CN(CC)C1`, the result was inactive.

Regarding `O=P(O)(O)OCC(O)CO` (stereo not given), the result was inactive.

On to `Cc1cccc(NC(=S)N(C)C)c1`, for which the outcome was inactive.

As to `CCCCCCCC[Si](OCC)(OCC)OCC`, the result was inactive.

The values above are taken from PubChem BioAssay (Tox21).
